According to paper PMC5540273 (PLoS ONE, 2017):

Columns and labels:
Conditions in all cases: concentration: 1 μM, replicates: in singlicate; n = 1
[1] = tested on: CDK8
[2] = tested on: CDK9
[3] = tested on: CDKL1
[4] = tested on: CDKL2
[5] = tested on: CDKL3
[6] = tested on: CDKL5
[7] = tested on: CHEK1
[8] = tested on: CHEK2
[9] = tested on: CIT
[10] = tested on: CLK1
[11] = tested on: CLK2
[12] = tested on: CLK3
[13] = tested on: CLK4
[14] = tested on: CSF1R-autoinhibited
[15] = tested on: CSF1R
[16] = tested on: CSK
[17] = tested on: CSNK1A1L
[18] = tested on: CSNK1A1
[19] = tested on: CSNK1D
[20] = tested on: CSNK1E
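Also: KINOMEscan kinase panel screen.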

Cl.Cl.NCC(NC(=O)c1cc(-c2cccnc2)c(-c2ccnc3[nH]ccc23)s1)c1ccccc1 (centres unmarked) [GSK1323434]
%Inh [1]: 43%
%Inh [2]: 1%
%Inh [3]: 66%
%Inh [4]: 23%
%Inh [5]: 0%
%Inh [6]: 0%
%Inh [7]: 0%
%Inh [8]: 55%
%Inh [9]: 100%
%Inh [10]: 71%
%Inh [11]: 51%
%Inh [12]: 12%
%Inh [13]: 60%
%Inh [14]: 30%
%Inh [15]: 44%
%Inh [16]: 0%
%Inh [17]: 77%
%Inh [18]: 91.5%
%Inh [19]: 96.7%
%Inh [20]: 99%

CCNc1nccc(-c2c(-c3ccc(F)cc3)ncn2C2CCN(C)CC2)n1
%Inh [1]: 0%
%Inh [2]: 0%
%Inh [3]: 30%
%Inh [4]: 0%
%Inh [5]: 0%
%Inh [6]: 0%
%Inh [7]: 7%
%Inh [8]: 0%
%Inh [9]: 30%
%Inh [10]: 35%
%Inh [11]: 45%
%Inh [12]: 0%
%Inh [13]: 13%
%Inh [14]: 0%
%Inh [15]: 0%
%Inh [16]: 25%
%Inh [17]: 56%
%Inh [18]: 93%
%Inh [19]: 98.6%
%Inh [20]: 99.9%

Cc1ccccc1CC(=O)N1CCc2cc(-c3cn(C)c4ncnc(N)c34)ccc21 [GSK2603346]
%Inh [1]: 83%
%Inh [2]: 0%
%Inh [3]: 0%
%Inh [4]: 17%
%Inh [5]: 0%
%Inh [6]: 0%
%Inh [7]: 18%
%Inh [8]: 0%
%Inh [9]: 32%
%Inh [10]: 15%
%Inh [11]: 0%
%Inh [12]: 6%
%Inh [13]: 0%
%Inh [14]: 0%
%Inh [15]: 89%
%Inh [16]: 0%
%Inh [17]: 22%
%Inh [18]: 9%
%Inh [19]: 9%
%Inh [20]: 84%

Cn1cc(-c2ccc3c(c2)CCN3C(=O)Cc2cc(F)cc(F)c2F)c2c(N)ncnc21 [GSK2634140]
%Inh [1]: 88%
%Inh [2]: 3%
%Inh [3]: 8%
%Inh [4]: 29%
%Inh [5]: 0%
%Inh [6]: 3%
%Inh [7]: 9%
%Inh [8]: 0%
%Inh [9]: 36%
%Inh [10]: 16%
%Inh [11]: 0%
%Inh [12]: 24%
%Inh [13]: 16%
%Inh [14]: 0%
%Inh [15]: 87%
%Inh [16]: 0%
%Inh [17]: 17%
%Inh [18]: 0%
%Inh [19]: 13%
%Inh [20]: 47%

CN1CCN(Cc2ccc(NC(=O)Nc3ccc(N(C)c4ccnc(Nc5ccc(CS(C)(=O)=O)cc5)n4)cc3)cc2)CC1.Cl [GW827654]
%Inh [1]: 60%
%Inh [2]: 50%
%Inh [3]: 71%
%Inh [4]: 99.8%
%Inh [5]: 99.6%
%Inh [6]: 0%
%Inh [7]: 0%
%Inh [8]: 78%
%Inh [9]: 23%
%Inh [10]: 42%
%Inh [11]: 0%
%Inh [12]: 31%
%Inh [13]: 0%
%Inh [14]: 94.7%
%Inh [15]: 100%
%Inh [16]: 47%
%Inh [17]: 0%
%Inh [18]: 30%
%Inh [19]: 15%
%Inh [20]: 30%

COc1ccc(NC(=O)c2ccoc2)cc1-c1ccc(C(=O)NCC2CC2)cc1 [GW810437]
%Inh [1]: 38%
%Inh [2]: 16%
%Inh [3]: 11%
%Inh [4]: 0%
%Inh [5]: 2%
%Inh [6]: 6%
%Inh [7]: 0%
%Inh [8]: 0%
%Inh [9]: 0%
%Inh [10]: 0%
%Inh [11]: 16%
%Inh [12]: 0%
%Inh [13]: 6%
%Inh [14]: 3%
%Inh [15]: 7%
%Inh [16]: 0%
%Inh [17]: 8%
%Inh [18]: 0%
%Inh [19]: 0%
%Inh [20]: 3%

CS(=O)(=O)c1cccc(CNc2nc(Nc3ccc4c(c3)CCC(=O)N4)ncc2C(F)(F)F)c1
%Inh [1]: 0%
%Inh [2]: 8%
%Inh [3]: 23%
%Inh [4]: 37%
%Inh [5]: 10%
%Inh [6]: 0%
%Inh [7]: 0%
%Inh [8]: 0%
%Inh [9]: 37%
%Inh [10]: 46%
%Inh [11]: 22%
%Inh [12]: 0%
%Inh [13]: 24%
%Inh [14]: 0%
%Inh [15]: 20%
%Inh [16]: 1%
%Inh [17]: 0%
%Inh [18]: 0%
%Inh [19]: 0%
%Inh [20]: 0%

Cc1ccc(Nc2ccnc(Nc3ccc(C)c(F)c3)n2)cc1O.Cl [GW582868]
%Inh [1]: 0%
%Inh [2]: 0%
%Inh [3]: 9%
%Inh [4]: 40%
%Inh [5]: 0%
%Inh [6]: 0%
%Inh [7]: 0%
%Inh [8]: 0%
%Inh [9]: 28%
%Inh [10]: 13%
%Inh [11]: 86%
%Inh [12]: 3%
%Inh [13]: 14%
%Inh [14]: 25%
%Inh [15]: 29%
%Inh [16]: 0%
%Inh [17]: 12%
%Inh [18]: 0%
%Inh [19]: 0%
%Inh [20]: 19%

Cn1cc(-c2ccc3c(c2)CCN3C(=O)Cc2cc(F)cc(C(F)(F)F)c2)c2c(N)ncnc21 [GSK2635225]
%Inh [1]: 91.8%
%Inh [2]: 7%
%Inh [3]: 11%
%Inh [4]: 24%
%Inh [5]: 0%
%Inh [6]: 0%
%Inh [7]: 8%
%Inh [8]: 0%
%Inh [9]: 28%
%Inh [10]: 11%
%Inh [11]: 19%
%Inh [12]: 100%
%Inh [13]: 18%
%Inh [14]: 45%
%Inh [15]: 95.3%
%Inh [16]: 0%
%Inh [17]: 1%
%Inh [18]: 3%
%Inh [19]: 22%
%Inh [20]: 100%

N#CC1(c2cccc(C(=O)Nc3cccc(Oc4ccc5nc(NC(=O)C6CC6)sc5n4)c3)c2)CC1
%Inh [1]: 35%
%Inh [2]: 0%
%Inh [3]: 14%
%Inh [4]: 95.8%
%Inh [5]: 79%
%Inh [6]: 0%
%Inh [7]: 0%
%Inh [8]: 0%
%Inh [9]: 94.2%
%Inh [10]: 8%
%Inh [11]: 4%
%Inh [12]: 0%
%Inh [13]: 17%
%Inh [14]: 87%
%Inh [15]: 100%
%Inh [16]: 25%
%Inh [17]: 0%
%Inh [18]: 0%
%Inh [19]: 14%
%Inh [20]: 0%
